Inconclusive results are not listed. Activity calls are given as the source filed them. Rule for the calls: active = hit-call score of the fitted dose curve at least 0.9, where 1 is the maximum; inconclusive = response in the unintended direction; inactive = score below 0.9.

The source of these data is PubChem BioAssay (EPA / NIEHS).

This assay in a line: Tanguay_ZF_120hpf_BRAI_legacy: (Legacy) Oregon State University Tanguay Lab 120 Hour Post-fertilization zebrafish Assay for Brain Malformation (AID 2283641). The protocol:
Tanguay_ZF_120hpf_legacy is a whole embryo, multiplexed endpoint assay using zebrafish larvae exposed for 120 hours post fertilization on a 96-well plate.Tanguay_ZF_120hpf_BRAI_legacy is one of one assay component(s) measured or calculated from the Tanguay_ZF_120hpf_legacy assay. It is designed to make measurements of zebrafish development as detected with brightfield microscopy of developing zebrafish embryos.Data from the assay component Tanguay_ZF_120hpf_BRAI_legacy was analyzed into 1 assay endpoints. This assay endpoint, Tanguay_ZF_120hpf_BRAI_legacy, was analyzed in the positive analysis fitting direction relative to DMSO as the negative control and baseline of activity. Using a type of morphology reporter, gain-of-signal activity can be used to understand changes in developmentals as they relate to the whole embryo. To generalize the intended target to other relatable targets, this assay endpoint is annotated to the zebrafish development intended target family, where the subfamily is brain morphogenesis.
Zebrafish husbandry: Tropical 5D wild-type adult zebrafish were housed in at an approximate density of 1000 per 100 gallon tank at the Sinnhuber Aquatic Research Laboratory, Oregon State University, Corvallis, OR. Each tank was kept at standard laboratory conditions of 28C on a 14-h light/10-h dark photoperiod in fish water consisting of reverse osmosis water supplemented with a commercially available salt (Instant Ocean). Spawning funnels were placed into the tanks the night prior, and embryos were collected and staged. […] Ten microliters of each row of dilution plate 2 was added to 2 exposure plates. The final DMSO concentration used was 0.64% (vol/vol). Thirty-two embryos were also exposed to 5uM trimethyltin chloride (positive control). Plates were sealed to prevent evaporation and foil covered to reduce light exposure and kept in a 28C incubator. Embryos were statically exposed until 120 hpf. At 24 hpf, embryos were assessed for photomotor response using a custom photomotor response analysis tool (PRAT) and for developmental toxicity endpoints (MO24: mortality at 24 hpf, DP: developmental progression, SM: spontaneous movement, and NC: notochord distortion). At 120 hpf, locomotor activity was measured using Viewpoint Zebralab and assessed for 18 endpoints. Zebrafish acquisition and analysis program (ZAAP), a custom program designed to inventory, acquire, and manage zebrafish data, was used to collect developmental endpoints as either present or absent (i.e., binary responses were recorded). If mortality occurred for an embryo (at either 24 or 120 hpf), the non-mortality endpoints were not measured.
As for `c1ccc2c(c1)Nc1ccccc1S2`, the compound was classed as inactive.

Usually AC50 stands for the concentration giving half of the maximal activity seen. Turning to `Nc1ccc2ccccc2c1`, the AC50 was 202 µM (active).

Turning to `CCNc1nc(Cl)nc(NC(C)(C)C)n1`, the call was inactive.

As for `CCOP(=S)(Oc1ccc([N+](=O)[O-])cc1)c1ccccc1` (stereo not drawn), the compound was called inactive.

As for `Nc1ccc(Cl)cc1`, the result was inactive.

On to `c1cc2c3c(cccc3c1)CC2`, for which the result was inactive.

Take `CCCCCCCc1ccc(O)cc1`: the result was inactive.

Take `CCOS(=O)(=O)OCC`: the compound was called inactive.

In the case of `CN(C)C(=O)Cl`, the result was inactive.

In the case of `O=[N+]([O-])c1ccc(Cl)c(Cl)c1`, the compound was classed as inactive.

Take `CCOc1ccc(C(C)(C)COCc2cccc(Oc3ccccc3)c2)cc1`: the result was inactive.

In the case of `c1nc[nH]n1`, the call was inactive.

For `CCC1(c2ccccc2)C(=O)N=C(O)NC1=O` (stereo not drawn), the compound was called inactive.

Consider `CC(Cc1ccc(OCC(=O)O)cc1)NCC(O)c1csc(C(F)(F)F)n1` (stereo not drawn), for which the result was inactive.

`OCC1CO1` (stereo not drawn): the compound was classed as inactive.

Turning to `O=P1(N(CCCl)CCCl)NCCCO1` (stereo not drawn), the result was inactive.

For `CC(Cl)(Cl)C(=O)O`, the result was inactive.

As to `Cc1ccc([N+](=O)[O-])cc1C`, the outcome was inactive.

Take `CCCCN(CCCC)N=O`: the compound was classed as inactive.

On to `CC(C)(C)OOC(C)(C)C`, for which the compound was called inactive.

For the compound `CCOC(=O)c1ccccc1C(=O)OCC`, the compound was called inactive.

As for `O=P(Oc1ccccc1)(Oc1ccccc1)Oc1ccccc1`, the result was inactive.

Regarding `Cc1ccc(N)cc1N`, the compound was called inactive.

Consider `CCCN(CCC)c1c([N+](=O)[O-])cc(C(C)C)cc1[N+](=O)[O-]`, for which the compound was called inactive.

For `Cc1cccc(N)c1`, the result was inactive.

With `O=[N+]([O-])c1ccccc1`, the result was inactive.

As to `CCOP(=S)(OCC)SCSCC`, the compound was called inactive.

On to `c1ccc(OP(Oc2ccccc2)Oc2ccccc2)cc1`, for which the outcome was inactive.

Regarding `CCCCN(CCCC)SN(C)C(=O)Oc1cccc2c1OC(C)(C)C2`, the compound was called inactive.

With `O=C(O)C(Cl)Cl`, the call was inactive.

As to `ClC1=C(Cl)C2(Cl)C3C(Cl)C(Cl)CC3C1(Cl)C2(Cl)Cl` (stereo not drawn), the compound was classed as inactive.

With `CCN(CC)c1ccccc1`, the result was inactive.

For the compound `CSC(C)(C)C=NO`, the result was inactive.

Consider `[N-]=[N+]=[N-]`, for which the compound was classed as inactive.

For the compound `COCCOCCO`, the result was inactive.

In the case of `CCC(C)(C)c1ccc(O)cc1`, the concentration at half-maximal activity (AC50) was 48.1 µM (active).

For the compound `O=C(O)C1C(C(=O)O)C2(Cl)C(Cl)=C(Cl)C1(Cl)C2(Cl)Cl` (stereo not drawn), the call was inactive.

Take `CCCCc1ccccc1`: the outcome was inactive.
